sEH inh – soluble epoxide hydrolase inhibitors, primary screen, biochemical, human sEH. inhibition, % at 2 µM. recombinant human sEH enzymatic activity assay. 0.34% of 91,000 active; in the data active = inhibition above about 80%
CYP2C19 inh – blockers of cytochrome P450 2C19 activity – biochemical, luminescence, ADME assay, primary screen | P33261 | CYP2C19 Supersomes, luciferin-H EGE luminescence, 30 min | inhibition, % at 5 µM | 21% of 96,000 active;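 active = CYP2C19 inhibition above a set limit at 5 µM in the primary screen, cut at about 50% in these data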
Target sequence (P33261 whole entry, looked up): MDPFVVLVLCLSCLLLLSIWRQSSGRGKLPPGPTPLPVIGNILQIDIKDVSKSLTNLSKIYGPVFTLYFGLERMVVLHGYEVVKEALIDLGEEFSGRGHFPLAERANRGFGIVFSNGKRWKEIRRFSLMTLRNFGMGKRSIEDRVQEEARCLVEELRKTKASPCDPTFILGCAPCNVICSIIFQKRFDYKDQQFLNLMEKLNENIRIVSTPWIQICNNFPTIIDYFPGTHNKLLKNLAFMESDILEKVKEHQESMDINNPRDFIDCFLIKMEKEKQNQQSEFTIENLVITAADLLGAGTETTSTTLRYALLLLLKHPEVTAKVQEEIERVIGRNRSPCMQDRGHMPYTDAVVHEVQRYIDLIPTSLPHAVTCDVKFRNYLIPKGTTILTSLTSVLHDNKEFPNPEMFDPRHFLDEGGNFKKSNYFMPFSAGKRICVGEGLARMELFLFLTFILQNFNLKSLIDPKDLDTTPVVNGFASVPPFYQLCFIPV
sEH activator – soluble epoxide hydrolase activators, primary screen, biochemical, human sEH. purified human sEH enzymatic activity, activator screen. activation, % at 2 µM. 0.04% of 91,000 active. Bifunctional epoxide hydrolase 2 (Homo sapiens), P34913; in the data active = activation above about 37%
CYP2C9 activ – human CYP2C9 activators, primary screen, biochemical, luminescence. recombinant CYP2C9, luciferin-H conversion; stronger effect = higher value; factor 1 = untreated enzyme, 0 = blocked. Cytochrome P450 2C9 (Homo sapiens), P11712. 1.4% of 96,000 active. activation factor at 5 µM. AID 1024, 2008;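 active = activation factor of 2 or more for CYP2C9 at a 5 µM dose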
CYP2C9 inh – blockers of cytochrome P450 2C9 activity – biochemical, luminescence, ADME assay, primary screen; P11712; CYP2C9 Supersomes, luciferin-H conversion; inhibition, % at 5 µM; 20% of 96,000 active; AID 777, 2007;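 active = blocking of liver enzyme CYP2C9 beyond about 50% at 5 µM, limit read from the data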
CYP2C19 act – human CYP2C19 activators, primary screen, biochemical, luminescence. recombinant CYP2C19, luciferin-H EGE luminescence; stronger effect = higher value; 0 = fully inhibited enzyme, 1 = untreated enzyme. activation factor at 5 µM. 96,000 tested, under 10 active. AID 1025, 2008;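 active = activation factor of at least 2 at 5 µM in the primary screen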
Large screens that a line does not name were inactive. Compounds with a hit are over-represented: about 27% of the library has one in this group of screens.

CC(/C=N\NC(=O)Cn1c(C)nc2ccccc21)=C\c1ccccc1	none
O=C(NCCN1Cc2ccccc2C1=O)c1cccs1	CYP2C19 inh 77
COc1cccc2[nH]c3c(N4CCCCC4)ncnc3c12	none
CCCn1[nH]cc(SC)c(=O)c1=O	none
Cn1c(Cn2c(C(F)(F)F)nc3ccccc32)nc2ccccc21	none
CCOC(=O)CN(C(=O)CSc1nnc(CNc2ccc(F)cc2)o1)c1ccccc1	CYP2C19 inh 59, CYP2C9 inh 78
CC1CCN(C(=O)CNC(=O)Cn2ccc3ccccc3c2=O)CC1	none
Cc1cc2ccccc2n1CCNC(=O)COc1ccccc1	CYP2C19 inh 94.1
COc1ccccc1NC(=O)Cc1noc(CSc2cc(C)c3ccccc3n2)n1	CYP2C19 inh 93
CCOC(=O)C1CCCN(Cc2ccccc2Cl)C1 (configuration not stated)	CYP2C19 inh 80
CCOc1ccccc1N1CCN(C/C=C/c2ccc(N(C)C)cc2)CC1	none
COc1ccc(Nc2nc(N)nc(CN3CCc4ccccc4C3)n2)cc1	CYP2C9 inh 55.7
O=C(NC1CCCCC1)c1sc(=S)n2c1[nH]c(=O)c1ccccc12	CYP2C19 inh 71.9, CYP2C9 inh 94.9
COc1ccc(-c2nnnn2C)cc1S(=O)(=O)NCc1ccccc1	none
Cc1cc(C2C(C#N)=C(N)OC3=C2C(=O)CC(C)(C)C3)c(C)s1 (configuration not stated)	none
O=C(NCc1ccccc1)c1nc2c(nnn2Cc2cccc(Cl)c2)c(=O)[nH]1	none (no result: CYP2C19 inh, CYP2C9 activ, CYP2C9 inh, CYP2C19 act)
CCOC(=O)C(C)Oc1cccc2c(=O)n(CC(=O)N3CCCc4ccccc43)ccc12 (configuration not stated)	none (no result: sEH inh, sEH activator)
Cc1ccc(Cn2ncc3c(N4CCN(c5ccccc5C)CC4)ncnc32)cc1	CYP2C19 inh 60.1, CYP2C9 inh 74.3
COc1ccc(CN2CCOCC2)cc1	none
COCCN(C(=O)Cc1cccs1)C(C(=O)NCc1ccc(OC)cc1)c1ccc(OC)cc1 (configuration not stated)	CYP2C9 inh 65 (no result: sEH inh, sEH activator)
CCC(C)Oc1cccc(OCCCCN2C(=O)NC(C)(C)C2=O)c1 (configuration not stated)	CYP2C19 inh 72, CYP2C9 inh 59
COc1ccccc1-n1cnc(N)c1C(=O)c1ccccc1	none
OC(CNCC(c1ccco1)N1CCCCC1)c1ccccc1 (configuration not stated)	none
CC(C)(C)C(=O)Nc1cccc(-c2nc3ccccc3[nH]2)c1	CYP2C19 inh 53, CYP2C9 inh 85
N#CC1=C(N)c2ccccc2CC12CCCCC2	CYP2C9 inh 78
O=C(Nc1ccc(NC(=O)C2CC2)nc1)c1cccnc1	none (no result: sEH inh, sEH activator)
Cc1cc(C)nc(SCC(=O)c2ccc(O)cc2O)n1	none
COc1ccc(Br)cc1C1CC(=O)N2CN(C)CSC2=C1C#N (configuration not stated)	CYP2C19 inh 60, CYP2C9 inh 88
COc1cccc(N2C(=O)Nc3ccccc3C2(O)C(=O)NCc2ccc3c(c2)OCO3)c1 (configuration not stated)	CYP2C19 inh 61 (no result: sEH inh, sEH activator)
COc1ccc(C(=O)CSc2nc3nc(C)cc(C)n3n2)cc1OC	none
CCOc1ccc(S(=O)(=O)Nc2ccccc2C(=O)NCc2ccco2)cc1	CYP2C19 inh 99.8, CYP2C9 inh 70.0
Cc1ccc(S(=O)(=O)NCCN2CCOCC2)cc1	none
CCN=c1sc(C(=O)OC)cc(=O)n1CC	none
Cc1cccc(NC(=O)c2snc3c(=O)[nH]cnc23)c1	CYP2C9 inh 52
COc1ccc(S(=O)(=O)n2nc(OC(=O)c3cccs3)cc2N)cc1	CYP2C9 inh 73
CCC1CCCCN1C(=O)COC(=O)c1cc2ccccc2cc1O (configuration not stated)	CYP2C19 inh 53 (no result: sEH inh, sEH activator)
Cc1ccc2cc3cc(C(=O)NCCCN4CCc5ccccc5C4)oc3nc2c1	CYP2C19 inh 64
COc1ccc(CN(C(=O)c2snc(C(N)=O)c2N)C(C(=O)NC(C)(C)C)c2ccco2)cc1 (configuration not stated)	none
CCOC(=O)C1=C(N)OC2=C(C(=O)CC(C)(C)C2)C1c1cccnc1 (configuration not stated)	CYP2C19 inh 75.5, CYP2C9 inh 71.2
CCc1cccc(NC(=O)c2snc3c(=O)[nH]cnc23)c1	none
COc1c(C)cc(S(=O)(=O)N2CCCC2)c(C)c1C	CYP2C19 inh 96
Cc1c(C(N)=O)sc(N)c1C(=O)OC(C)C	none
COc1ccc2oc(C)c(C(=O)Cn3ccnc3)c2c1	CYP2C19 inh 90, CYP2C9 inh 73
Brc1ccc(C2=CC(c3cccs3)n3ncnc3N2)cc1 (configuration not stated)	none
CCCOc1ccc(CCN2CCC(=O)NC2=O)cc1C	none
COCCn1c(N)c(C(=O)OCc2ccccc2)c2nc3ccccc3nc21	CYP2C9 inh 62
CC(=O)N1CSCC1C(=O)N1CCN(c2ccc(N3CCOCC3)nn2)CC1 (configuration not stated)	none
CCOc1ccc(S(=O)(=O)NCCC(=O)OCN2C(=O)c3ccccc3C2=O)cc1	CYP2C19 inh 70.5
O=S(=O)(NC1c2cccc3cccc(c23)C1N1CCN(CCO)CC1)c1ccccc1 (configuration not stated)	none
Nc1c(C(=O)OCC2CCCO2)c2nc3ccccc3nc2n1C1CCCC1 (configuration not stated)	CYP2C9 inh 55
O=C(c1cc2nc(-c3ccco3)cc(C(F)(F)F)n2n1)N1CCN(c2ccccc2)CC1	CYP2C19 inh 63, CYP2C9 inh 72 (no result: sEH inh, sEH activator)
CCOc1ccccc1N(C(=O)CNS(=O)(=O)c1ccccc1)C(CC)C(=O)NCc1ccco1 (configuration not stated)	none
Cc1cc2ncn(C(=O)N3CCCCCC3)c2cc1C	none (no result: CYP2C19 inh, CYP2C9 activ, CYP2C9 inh, CYP2C19 act)
Cc1cc(-n2c(C)cc(C(=O)CSc3nc4ccccc4c(=O)n3Cc3ccco3)c2C)no1	none
CC(NS(=O)(=O)c1ccc(Cl)cc1)C(=O)NCc1ccco1 (configuration not stated)	CYP2C19 inh 66
O=C(c1ccc(Cl)cc1)N1CCC(O)(CSc2ccc(Cl)cc2)CC1	none (no result: sEH inh, sEH activator)
O=C(Cn1c(CO)nc2ccccc21)Nc1cc(C(F)(F)F)ccc1N1CCOCC1	CYP2C9 inh 52.8
Cc1cc(NC(=O)c2noc3c2CCCC3)n(-c2ccccc2)n1	none (no result: sEH inh, sEH activator)
O=C(Nc1nnc(SCc2ccccc2Cl)s1)C1COc2ccccc2O1 (configuration not stated)	CYP2C9 inh 54.7
COc1ccc(-c2cn3nc4c(nc3n2)CCCC4)cc1	none
CC1=C(C(=O)OC(C)C)C(c2c[nH]c3ccccc23)n2ncnc2N1 (configuration not stated)	CYP2C19 inh 61 (no result: sEH inh, sEH activator)
COc1ccc(CNC(=O)COC(=O)c2cc(-c3cccs3)nc3ccccc23)cc1OC	CYP2C9 inh 74.8

Screening data from PubChem.
